RBX1-CUL1 inh: inhibitors of human ROC1-CUL1 ubiquitin ligase activity; inhibition, % at 10 µM; 140,000 compounds, 0.6% hits; in vitro K48 di-Ub FRET, acceptor:donor ratio, 45 min; in the data active = inhibition above about 25%
Target sequence (P62877 whole entry, looked up): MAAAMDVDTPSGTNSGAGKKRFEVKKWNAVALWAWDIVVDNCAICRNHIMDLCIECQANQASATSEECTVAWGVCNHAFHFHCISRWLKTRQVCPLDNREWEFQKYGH
Target sequence (Q13616 whole entry, looked up): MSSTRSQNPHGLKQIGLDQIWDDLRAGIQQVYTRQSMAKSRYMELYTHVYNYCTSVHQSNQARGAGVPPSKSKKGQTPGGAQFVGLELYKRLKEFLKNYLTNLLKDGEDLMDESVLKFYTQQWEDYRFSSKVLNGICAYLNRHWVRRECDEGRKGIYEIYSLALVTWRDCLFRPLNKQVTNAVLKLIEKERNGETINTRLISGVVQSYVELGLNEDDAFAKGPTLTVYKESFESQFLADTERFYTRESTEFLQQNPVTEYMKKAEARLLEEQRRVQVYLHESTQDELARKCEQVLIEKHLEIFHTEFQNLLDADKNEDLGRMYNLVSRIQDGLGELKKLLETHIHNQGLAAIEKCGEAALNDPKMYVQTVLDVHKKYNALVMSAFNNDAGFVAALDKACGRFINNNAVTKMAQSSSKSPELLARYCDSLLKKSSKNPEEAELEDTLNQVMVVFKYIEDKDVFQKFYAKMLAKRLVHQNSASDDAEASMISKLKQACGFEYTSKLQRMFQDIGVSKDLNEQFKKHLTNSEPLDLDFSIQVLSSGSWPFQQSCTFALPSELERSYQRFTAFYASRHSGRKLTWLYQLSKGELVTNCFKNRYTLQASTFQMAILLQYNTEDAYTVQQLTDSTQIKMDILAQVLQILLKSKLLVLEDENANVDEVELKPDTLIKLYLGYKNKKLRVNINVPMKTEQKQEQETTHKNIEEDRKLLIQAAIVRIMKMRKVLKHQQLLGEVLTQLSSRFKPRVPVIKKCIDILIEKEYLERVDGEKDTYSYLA
Large screens that a line does not name were inactive. The full list was thinned out, with hits kept by preference.

CCN=C1CC=C(Br)C=C(C(=O)/C=C/c2ccc(Br)cc2)C1=O	RBX1-CUL1 inh 94
Cc1ncc2c(c1-c1noc(-c3ccc(N)nc3)n1)CCN(CC1CCCC1)C2	none
Cc1ccc(/C=C2\CCc3ccccc3C2=O)o1	none
O=S(=O)(Cc1c(F)cccc1Cl)N1CCCCCC1	none
CCOC(=O)Cc1sc(NC(=O)C(C)(C)Oc2ccc(Cl)cc2)nc1C	none
CC1=NN(c2cccc(S(=O)(=O)O)c2)C(=O)C1	none
COCCN(Cc1cnc(SC)nc1)CC1CCCN(C2Cc3ccccc3C2)C1 (configuration not stated)	none
COc1cc(CN2CCC3(CC2)CC3C(=O)N2CCCN(C)CC2)cc(OC)c1 (configuration not stated)	none
CN(Cc1nc(N2CCOCC2)c2ccc(Cl)cc2n1)Cc1ccccc1C(F)(F)F	none
CCOc1ccc(-c2cn3c(n2)sc2cc(C(=O)NCCCN4CCCCC4)ccc23)cc1	none
CC(C)(C)NC(=O)c1cc(-c2ccccc2)on1	none
COc1ccc2c(c1O)SC(=O)C2	RBX1-CUL1 inh 106.0
COc1ccc(S(=O)(=O)Nc2cc(SCc3ccccc3)c(O)c3ccccc23)cc1	none
CCN=C1CC=CC=C(C(=O)/C=C/c2cccc(Cl)c2)C1=O	none
COc1cc(OC)c([N+](=O)[O-])cc1/C=C1\C(=O)NC(=S)N(C)C1=O	none
COC(=O)C1=C(C)OC(=N)C(C#N)C1c1ccc(Cl)s1 (configuration not stated)	none
NC(=O)c1ccccc1OCCOc1ccccc1	none
O=C1NC(=S)N(c2cccc(Br)c2)C(=O)/C1=C/c1ccc(O)cc1	none
Cc1ccccc1-n1ncc(SCc2ccccc2)c(Cl)c1=O	none
CCCCCCCCN1C(=O)/C(=C\c2ccc(N(C)C)cc2)C(=O)N(CCCC)C1=O	none
CC1=C(SCc2ccccc2)C(=O)c2ccccc2C1=O	RBX1-CUL1 inh 37.4
Cc1cc(Cl)c2c(N)c(C)cc(C)c2n1	RBX1-CUL1 inh 91.5
O=C(O)c1ccccc1-c1nc2cc(Cl)c(F)cc2[nH]1	none
Cc1ccc(Cl)cc1NC(=O)c1sc2nc(-c3ccccc3)cc(-c3ccccc3)c2c1N	none
N=C1/C(=C/c2cccc(Br)c2)C(=O)N=C2SC(C(F)(F)F)=NN12	none
CCOC(=O)c1c(Cl)cc(C)nc1Cl	none
Cc1ccc(NC(=O)CN2C(=O)N=C(Cc3ccc(-c4ccc(F)cc4)o3)C2=O)cc1	none
O=C(Nc1cccc(-c2nc3cc(Cl)cc(Cl)c3o2)c1)c1ccccc1	none
CCN=C1CC=C(Br)C=C(C(=O)/C=C/c2c(Cl)cccc2Cl)C1=O	RBX1-CUL1 inh 90
Cc1cc(/C=C2\C(=O)NC(=S)N(c3ccc(Cl)cc3)C2=O)c(C)n1-c1ccc(Cl)c(Cl)c1	none
O=C1C2=C/C(=C\N3CCCCC3)C(=O)N2c2ccccc21	RBX1-CUL1 inh 74.9
CCc1ccccc1NC(=O)c1cccnc1	none
CCC(C)NC(=O)c1c2nc3ccccc3nc2n2c1[nH]c(=O)c1ccccc12 (configuration not stated)	RBX1-CUL1 inh 53.0
CC1=Nc2c(C(N)=O)ncn2C(c2cccc([N+](=O)[O-])c2)C1C(=O)OC(C)C (configuration not stated)	none
CCN=C1CC=CC=C(C(=O)/C=C/c2ncccc2C)C1=O	RBX1-CUL1 inh 36
O=c1ccc(=O)n(-c2ccccc2)[nH]1	none
Cc1cccc(N2C(=O)/C(=C/c3cccn3-c3cccc(C(F)(F)F)c3)C(=O)NC2=S)c1C	RBX1-CUL1 inh 53
Cc1sc(NC(=O)CSc2nnc(-c3ccco3)o2)c(C#N)c1C	none
CC(C)c1nccn1Cc1cc(C(=O)N2CCc3ccccc3C2)n[nH]1	none
CCC(C)NC(=O)c1c2c(nc3ccccc13)C(=O)N(C1CCCCC1)C2 (configuration not stated)	none
CCc1ccc(N2NC(=O)/C(=C/c3ccc(-c4ccccc4F)o3)C2=O)cc1	none
O=C(Cn1c(O)c(C=C2C=Nc3ccccc32)sc1=O)N1CCOCC1	none
CCc1ccccc1N1C(=O)/C(=C/c2cccn2-c2ccc(Cl)cc2)C(=O)NC1=S	RBX1-CUL1 inh 36
CC(=O)NCC1CCCN(Cc2nc(-c3ccccc3)no2)C1 (configuration not stated)	none
CC1CCCCN1C(=O)CSc1nnc(Cc2cccs2)n1-c1ccccc1 (configuration not stated)	none
CCN(C)c1ccc(C=C2C(=O)N(C)C(=O)N(C)C2=O)cc1	none
CCC1CCCCN1c1ccc(C(=O)N2CCCN(c3ncccn3)CC2)cn1 (configuration not stated)	none
CNc1ncc(-c2nc(-c3c(C)ncc4c3CCN(CC3CC3)C4)no2)cn1	none
CC(C)N1C(=O)C(C=Nc2cc(Cl)c(Cl)cc2Cl)C(=O)N(Cc2ccco2)C1=O (configuration not stated)	none
Cn1c(=O)c2nc(Cl)n(CC(=O)c3ccc(Cl)cc3)c2n(C)c1=O	none
CN(CCC1CCCCO1)C(=O)CCc1nnc(-c2ccc3c(c2)OCO3)o1 (configuration not stated)	none
O=c1[nH]c(-c2cccc(Cl)c2Cl)nc2sc3c(c12)CCCCCC3	none
CCc1ccccc1NC(=O)CC1NC2CCCCC2NC1=O (configuration not stated)	none
Cn1c2ccccc2c2nnc(SCC(=O)Nc3ccc(OC(F)(F)Cl)cc3)nc21	none
O=C(CSCC1=Nc2ccccc2C(=O)C1)Nc1cccc(C(F)(F)F)c1	none
CN(C)CCCSC1Cc2cc(Cl)ccc2Sc2ccccc21 (configuration not stated)	none
COc1cc(/C=C2\C(=O)NN(c3ccc(C)cc3)C2=O)cc(OC)c1OC	none
CC(=O)Nc1ccc(N2N=C(C)CC2=O)cc1	RBX1-CUL1 inh 28.4
COc1cc(Cl)cc(C=C2C(=O)N(C)C(=O)N(C)C2=O)c1O	none
CSc1cn[nH]c(=S)c1SCc1ccccc1	none
Cc1cc(C)n2nc(C(=O)N3CCC4(CCCN(CC(C)(C)C)C4)C3)cc2n1 (configuration not stated)	RBX1-CUL1 inh 29.1
CC(C)(C)NS(=O)(=O)Cc1cccc(Cl)c1	none
CCCCC(=O)Nc1ccccc1O	none
CC(C)N1C(=O)S/C(=C/c2cccn2-c2cccc(C(F)(F)F)c2)C1=O	none
C=CCn1c(=O)c2c(nc3n2C(C)C(C)=NN3)n(C)c1=O (configuration not stated)	none
Cc1ccc(NC(=O)CN2C(=O)S/C(=C\c3cccn3-c3cccc(C(=O)O)c3)C2=O)cc1C	RBX1-CUL1 inh 48
Cc1[nH]n(-c2ccccc2)c(=O)c1CCc1ccccc1	none
CCCN1C(=O)/C(=C/c2cc(-c3ccccc3)n(-c3ccc(C(=O)OCC)cc3)c2-c2ccccc2)C(=O)N(c2ccccc2)C1=S	none
O=C(/C=C/c1ccco1)CCN1CCCCC1	none
Cc1ccc(-c2cn3c(n2)sc2cc(C(=O)NCCCN4CCCCC4)ccc23)cc1	none
COc1ccc(/C=C2\C(=O)NN(c3ccc(F)cc3)C2=O)cc1	none
O=C(Oc1ccc2ccc(OC(=O)c3ccccc3F)cc2c1)c1ccccc1F	none
C#CCOc1c(I)cc(C2c3c(n[nH]c3C)OC(=N)C2C#N)cc1OCC (configuration not stated)	none
O=C(/C=C/c1c(Cl)cccc1Cl)Nc1ncccn1	none
CN1C(=O)C(=C/C=C/c2ccco2)C(=O)N(C)C1=S	RBX1-CUL1 inh 44.8
Clc1ccccc1-c1nnc2sc(-c3cccs3)nn12	none
Cc1c(-c2ccc(Cl)cc2Cl)nc2ccccc2c1C(=O)N1CCCC1	none
NS(=O)(=O)c1ccc(CNC(=O)/C=C/c2c(Cl)cccc2Cl)cc1	none
O=C(Cc1cccs1)Nc1ccccc1O	none
CN1/C(=C\C=C2/SC(=S)NC2=O)C(C)(C)c2ccccc21	RBX1-CUL1 inh 34
Cc1cccc(C(=O)NC(C(=O)O)C23CC4CC(CC(C4)C2)C3)c1 (configuration not stated)	none
CC(C)c1c(C(=O)N2CCN(C3CCCCC3)CC2)cnn1-c1nccc(-c2ccco2)n1	none
CCOC(=O)C1=C(C)N=c2s/c(=C/c3ccc(C(=O)O)cc3)c(=O)n2C1c1ccc(C(C)C)cc1 (configuration not stated)	RBX1-CUL1 inh 89.9
Cc1cc(Br)ccc1OCC(=O)NNC(=O)c1ccccc1[N+](=O)[O-]	none
CCN=C1CC=CC=C(C(=O)/C=C/c2ccc(C#N)cc2)C1=O	none
Cc1cc2c(n1Cc1ccccc1)C(=O)c1ccccc1-2	none
N#Cc1cccc2c1NC(c1cccc(Cl)c1Cl)C1CC=CC21 (configuration not stated)	none
N#CC1=C(C(F)(F)F)CC(c2ccco2)=NC1=S	RBX1-CUL1 inh 91

Compound activity deposited in PubChem BioAssay by Pan Lab, Icahn School of Medicine at Mount Sinai.
